Reference: PubChem BioAssay AID463173 (ICCB-Longwood Screening Facility, Harvard Medical School, 2010)
Out of some 52,000 compounds screened, about 1,700 (3.3%) were called active. No stated cut-off is given here; in the data, active means survival mostly below about 52% (no sharp cut-off); inactive means mostly above about 56%. The list comes from a sample in which actives are over-represented; it also holds similar structures and randomly drawn compounds.

Test system: Wild type
Experiment: S. aureus survival, RN4220 and DeltatarO strains – OD600, teichoic acid synthesis inhibitors, primary screen (AID 463173)
Settings: S. aureus RN4220 wild type/DeltatarO growth, OD600, 18 h, hits give low values, screened at 18.75 µg/mL (by protocol)

| Structure (SMILES) | survival |
| --- | --- |
| COc1ccccc1CNc1ccc(-c2nc(-c3ccccn3)no2)cc1[N+](=O)[O-] | 77% (inactive) |
| CCCCN(C(=O)CCn1c(=O)oc2ccccc21)c1ccccc1 | 71% (inactive) |
| Cc1ccc(CNC(=O)Cc2c(C)c3cc4c(C)coc4cc3oc2=O)cc1 | 92% (inactive) |
| Cc1c(C(=O)Nc2ccc(-n3c(C)nc4ccccc4c3=O)cc2)cccc1[N+](=O)[O-] | 80% (inactive) |
| CCOc1ccccc1CNS(=O)(=O)c1ccc2[nH]c(=O)ccc2c1 | 71% (inactive) |
| Cc1ccc(-c2onc(C)c2C)cc1S(=O)(=O)NCc1cccs1 | 119% (inactive) |
| Cc1ccc(-c2cnc(NCc3c(F)cccc3Cl)n2C)cc1 | -12% (active) |
| CSc1ccc(CCNC(=O)c2c(C)oc3ncn(C)c(=O)c23)cc1 | -4% (active) |
| COCCCNC(=O)C1CCN(c2nnc(-n3cccc3CNc3ccc(C)cc3)s2)CC1 | 72% (inactive) |
| Cc1ccc(-c2n[nH]c3c2C(c2cccc(O)c2)N(c2ccc(C(=O)O)cc2)C3=O)cc1 (stereo not drawn) | 98% (inactive) |
| Cc1ccc(C2=NN(CC(=O)NCCN(CC(C)C)CC(C)C)C(=O)CC2)cc1 | 129% (inactive) |
| O=C(CSc1ncc(CO)n1Cc1ccccc1)Nc1ccc(C(F)(F)F)cc1 | 120% (inactive) |
| Fc1ccc(CNc2nc(-c3ccc(Cl)cc3)cc(C(F)(F)F)n2)cc1 | -5% (active) |
| COc1ccc(NC(=O)CSc2nc3ccccc3nc2N2CCCCC2)cc1 | 7% (active) |
| Cn1c(Cc2cccs2)nnc1SCC(=O)N1CCCc2ccccc21 | 109% (inactive) |
| COC(=O)c1ccc(Cl)cc1NC(=O)NC(C)c1c(-n2cccc2)sc(C)c1C (stereo not drawn) | 12% (active) |
| COC(=O)c1sc(NC(=O)/C=C/c2ccc(OC)c(OC)c2)c(C(=O)OC)c1C | 55% (inactive) |
| Cc1c(Cl)cccc1Nc1nn2c(=O)c3ccc(C(=O)NCCC4=CCCCC4)cc3nc2s1 | 74% (inactive) |
| O=C(NCc1ccc(F)cc1)c1cc(-c2ccc(Cl)cc2)n[nH]1 | 94% (inactive) |
| CCOc1ccccc1NC(=O)CN1C(=O)C(=O)c2ccccc21 | 115% (inactive) |

| Structure (SMILES) | survival |
| --- | --- |
| CCC(=O)N1CCc2cc(Br)cc(S(=O)(=O)N3CCCC(C(=O)Nc4ccc(C(C)C)cc4)C3)c21 (stereo not drawn) | 106% (inactive) |
| CCOc1cc(-c2nc(-c3ccc(-c4ccc(C)cc4)nc3OC)no2)cc(OCC)c1OCC | 56% (inactive) |
| Cc1cc(C)cc(OCc2cc(=O)n3c(-c4ccccc4)csc3n2)c1 | 88% (inactive) |
| CCOc1ccc(Nc2c(S(=O)(=O)c3ccccc3)cnc3ccccc23)cc1 | 38% (inactive) |
| CSc1cccc(Nc2cc(C(=O)NCCCN(Cc3ccccc3)C(C)C)c3ccccc3n2)c1 | 75% (inactive) |
| CC1=C(C(=O)Nc2cc(Cl)ccc2C)C(c2sccc2C)n2ncnc2N1 (stereo not drawn) | 47% (inactive) |
| CCOC(=O)c1cnc2c(C)cccc2c1Nc1ccc(OC(C)C)cc1 | 3% (active) |
| Cc1ccc(C)c(N2CCN(C(=O)C3CCC(CNS(=O)(=O)c4ccc(Br)s4)CC3)CC2)c1 (stereo not drawn) | 76% (inactive) |
| N#Cc1c(NC(=O)CN2CCCCC2)sc2c1CCC2 | 109% (inactive) |
| CNS(=O)(=O)c1cn(CC(=O)Nc2ccc(F)cc2F)cc1S(=O)(=O)NC | -3% (active) |
| NC(=O)CSc1ncc2c(n1)-c1ccccc1N(Cc1cccc(F)c1)S2(=O)=O | 73% (inactive) |
| Cc1nc2c(C(=O)NCc3ccccc3Cl)cnn2c(C)c1Cc1ccccc1 | 85% (inactive) |
| CCOc1ccc(CCNC(=O)c2nnc(Cc3cc(OC)c(OC)c(OC)c3)o2)cc1OCC | 85% (inactive) |
| Cc1c(C(=O)NCCc2ccc(Cl)cc2)sc2nc3n(c(=O)c12)CCCC3 | 78% (inactive) |
| CCC(=O)C1=C(c2cccc([N+](=O)[O-])c2)N(C(=O)CC)n2c(nnc2-c2ccccc2)S1 | 0% (active) |
| CCOC(=O)c1c(S(=O)(=O)N2CCC(C(=O)Nc3cccc(C#N)c3)CC2)c(C)n(C)c1C | 115% (inactive) |
| CCc1cccc(C)c1NC(=O)c1cc(CN2CCCC2)on1 | 72% (inactive) |
| O=c1cc2nc(-c3ccccc3)nc(SCc3cccc(Br)c3)n2[nH]1 | 73% (inactive) |
| CCOC(=O)C(Cc1c[nH]c2ccccc12)NC(=O)COc1ccc(Cl)c(C)c1 (stereo not drawn) | 8% (active) |
| COc1ccccc1N1CCN(C(=O)CCn2cnc3onc(-c4ccc(F)cc4)c3c2=O)CC1 | 87% (inactive) |

| Structure (SMILES) | survival |
| --- | --- |
| CCc1cccc(-n2nnc(-c3nsc(NC(=O)c4ccc(C)cc4)n3)c2C)c1 | 53% (inactive) |
| COc1cc(OC)c(NC(=O)Cn2c(=O)nc(-c3ccccc3)c3ccccc32)cc1Cl | 68% (inactive) |
| COc1ccccc1NC(=O)c1ccc(C)o1 | 104% (inactive) |
| O=C(c1ccccc1Cl)n1cc(Cl)cn1 | 100% (inactive) |
| O=C(O)CCC(=O)N1CCc2cc(S(=O)(=O)NCc3ccc(F)cc3)ccc21 | 85% (inactive) |
| CC(=O)Nc1ccc(C2Nc3c(C)cc(C)cc3-c3cc(C)nn32)cc1 (stereo not drawn) | 141% (inactive) |
| O=C(CCn1ccc2cc(S(=O)(=O)N3CCCC3)ccc21)NCc1ccccc1F | 83% (inactive) |
| COc1cccc(Cn2cc(C(=O)c3ccccc3)c(=O)c3cc4c(cc32)OCO4)c1 | 84% (inactive) |
| CCN(Cc1ccccc1)c1nc2c(S(=O)(=O)c3ccccc3)nnn2c2ccc(Cl)cc12 | 88% (inactive) |
| Cc1ccc(N(C)C(=O)C2CCN(S(=O)(=O)c3cn(C)cn3)CC2)cc1 | 10% (active) |
| Cc1cc(Cl)ccc1NC(=O)CN1C(=O)CSc2ccc(S(=O)(=O)N(C)C)cc21 | 68% (inactive) |
| CC(C)c1ccc(C2c3c(-c4ccccc4O)n[nH]c3C(=O)N2CCc2ccccc2)cc1 (stereo not drawn) | 64% (inactive) |
| N#Cc1c(C(F)(F)F)cc(-c2cccs2)nc1SCC(=O)Nc1ccc(Cl)cc1 | 78% (inactive) |
| Cc1ccccc1C(=O)NC1CCN(CC(=O)NC(C)(C)C)CC1 | 100% (inactive) |
| Cc1ccc(CCNC(=O)Cn2nc(-c3ccc(C)cc3)ccc2=O)cc1 | -3% (active) |
| Cc1ccc(OCCCC(=O)Nc2sc3c(c2C(N)=O)CCCC3)cc1 | 57% (inactive) |
| O=C(NCCCc1ccccc1)c1nn(-c2ccccc2F)nc1CO | 89% (inactive) |
| CCOc1ccc(C(=O)NCc2ccc3c(c2)CCN3C(=O)c2ccc(Cl)cc2)cc1 | 81% (inactive) |
